Broadly, the inhibition is the percentage by which the read-out fell short of the control.

Active and inactive are the calls of the source.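 The calls were made as follows: active = blocks over 70% of labeled estradiol binding at 10 µM, or over a set limit at 100 nM; inactive = the rest.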

The target of one test is Estrogen receptor beta (Homo sapiens) (UniProt Q92731). The test can be described thus: ERbeta ligand binders by competition, primary screen, cell-based, Cos7 ERbeta-GFP, flow cytometry (AID 1210).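 Also: 0% = DMSO vehicle wells and 100% = complete loss of labeled estradiol signal.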 The settings on record: fluorescent estrogen binding, at 10 µM, stronger effect = higher value. (In general: A flow cytometer gives signals particle by particle.)
Estrogen receptor beta (Homo sapiens), sequence (Q92731 whole entry, looked up): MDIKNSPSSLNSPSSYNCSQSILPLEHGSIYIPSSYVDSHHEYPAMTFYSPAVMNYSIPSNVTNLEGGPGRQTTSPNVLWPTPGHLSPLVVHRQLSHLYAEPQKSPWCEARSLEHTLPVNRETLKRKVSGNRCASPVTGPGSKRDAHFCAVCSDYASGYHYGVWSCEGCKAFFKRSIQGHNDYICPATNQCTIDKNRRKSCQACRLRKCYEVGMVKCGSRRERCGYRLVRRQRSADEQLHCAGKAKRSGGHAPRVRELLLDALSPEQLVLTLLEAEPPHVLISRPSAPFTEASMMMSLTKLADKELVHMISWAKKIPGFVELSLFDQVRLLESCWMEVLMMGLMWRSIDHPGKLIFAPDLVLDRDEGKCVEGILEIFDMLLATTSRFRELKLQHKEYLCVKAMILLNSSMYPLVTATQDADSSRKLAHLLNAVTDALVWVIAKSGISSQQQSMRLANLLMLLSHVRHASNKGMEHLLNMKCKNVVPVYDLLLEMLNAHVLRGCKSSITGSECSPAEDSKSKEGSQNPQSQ
For the compound `N#CC(C(=O)Nc1ccc(Cl)cc1)=C1Nc2ccccc2N1`, the inhibition is 59% (inactive).
Regarding `CCO/C([O-])=N/c1c[n+](N2CCOCC2)no1`, the inhibition is 21% (inactive).
The same measure, in the same setting: under `O=C1/C(=C\c2ccco2)SC(=S)N1c1ccc(O)cc1` stands 77% (active); under `CCCc1nnc2n1N=C(c1ccc(-c3cc(Cl)ccc3Cl)o1)CS2`, 43% (inactive).
As for `C/C=C(/C(=C/C)c1ccc(O)cc1)c1ccc(O)cc1`, the inhibition was 55% (active).
For the compound `Cn1nnnc1SCC(=O)Nc1nc(-c2ccccc2)c(-c2ccccc2)o1`, the inhibition was 39% (inactive).
On the same count and under the same terms, the result for `COc1ccc2[nH]c3nc(SCc4nnc(-c5ccc(C)cc5)o4)nnc3c2c1` reads 49% (inactive); that for `CCc1ccc2c(c1)[C@H]1OCC[C@H]1[C@@H](c1cccs1)N2`, 0% (inactive); that for `COc1cccc(NS(=O)(=O)c2ccc3c(c2)C2C=CCC2C(c2ccc(C(=O)O)cc2)N3)c1` (centres undefined), 0% (inactive).
Same read-out and setting: under `COc1ccc(C2Nc3ccccc3C(=O)N2c2ccccc2)cc1Cn1cc([N+](=O)[O-])cn1` (centres undefined) stands 26% (inactive).
On the same count and under the same terms, under `COC(=O)c1ccccc1NC(=O)c1noc2c1CCC2` stands 38% (inactive).
As to `CCCCCCNC(=O)c1cc(-c2ccco2)nc2ccccc12`, the inhibition is 92% (active).
On the same count and under the same terms, the result for `Cc1ccnc(NS(=O)(=O)c2ccc(NC(=O)c3cc(-c4ccc(Br)cc4)nc4ccccc34)cc2)n1` reads 0% (inactive).
On the same count and under the same terms, under `Cc1nc2ccc(C(=O)O)cc2[nH]1` stands 31% (inactive); under `Cc1ccc(-c2nn(-c3ccccc3)cc2CSC(=N)N)cc1`, 38% (inactive); under `CCC(=O)Oc1ccc(/C(CC)=C(\CC)c2ccc(OC(=O)CC)cc2)cc1`, 68% (active).
On the same count and under the same terms, under `C=C(C)CNC(=S)NNC(=O)CCn1c2cc(Cl)ccc2c2ccc(Cl)cc21` stands 18% (inactive); under `Cc1ccc(-c2n[nH]c(=S)n2/N=C/C=C\c2ccccc2[N+](=O)[O-])cc1`, 74% (active); under `O=[N+]([O-])c1ccc(Cl)c2c1C1C=CCC1C(c1ccccn1)N2` (centres undefined), 0% (inactive).
On to `COc1ccc(N=C2NC(=O)S/C2=C\c2ccc(N(C)C)cc2)cc1`, for which the inhibition was 59% (inactive).
As to `ON=C1/C(=N\O)CC2(C/C1=N/O)OCCO2`, the inhibition was 28% (inactive).

The same test, now with this note: fluorescent estrogen binding, ligand binding inhibition, at 0.1 µM, stronger effect = higher value.
As for `COc1nc(-c2ccc(Cl)cc2)ccc1-c1noc(-c2ccco2)n1`, the inhibition is 56%.
Same read-out and setting: the result for `CN1C(=O)CC(C(=O)O)SC1=Nc1cc(Cl)c(O)c(Cl)c1` (centres undefined) reads 14%.
The same measure, in the same setting: the result for `O=Cc1ccc2oc3nc4n(c(=O)c3c(=O)c2c1)CCCS4` reads 2%.
The same measure, in the same setting: under `Cc1c2cc(O)c(=O)cc-2oc2cc(O)c(O)cc12` stands 22%.
`O=C(O)c1cc(-c2ccc(O)cc2)nc2ccccc12`: the inhibition turned out to be 8%.
On the same count and under the same terms, under `CCOC(=O)C1CCCN(C(=O)c2ccc(CS(=O)(=O)c3ccc(C)cc3)o2)C1` (centres undefined) stands 21%; under `Cc1ccc(NC(=O)CSc2nnnn2-c2ccc3c(c2)OCO3)cc1C`, 34%; under `Oc1ccccc1-c1nnc(SCCN2CCOCC2)n1Cc1ccccc1`, 41%.
Same read-out and setting: under `CCc1ccc2[nH]c(=O)c(CN(Cc3ccc4c(c3)OCO4)C(=O)c3ccco3)cc2c1` stands 6%; under `CN(C)c1ccc(N=Cc2ccco2)cc1`, 14%; under `O=C(c1cc2sccc2n1Cc1ccccc1)N1CCc2ccccc21`, 2%.
Same read-out and setting: under `O=C1c2ccccc2C(=O)N1CCCc1nc2ccccc2c(=O)n1CCCn1ccnc1` stands 20%.
On to `COc1ccc(-c2nc3ccc([N+](=O)[O-])cc3o2)cc1`, for which the inhibition is 12%.
On the same count and under the same terms, the result for `O=c1oc2ccccc2cc1-c1ccc(O)cc1O` reads 21%.
Still for that read-out and setting: the result for `CCCCCc1nnc(NC(=O)Cc2cccs2)s1` reads 5%; that for `O=C(COC(=O)CCC(=O)c1cccs1)NCc1ccco1`, 12%.
Still for that read-out and setting: the result for `O=S(=O)(NCCc1csc(-c2cccnc2)n1)c1ccc(Cl)s1` reads 78%.
Compound `N#CC(C(=O)Nc1ccc(Cl)cc1)=C1Nc2ccccc2N1` had an inhibition of 21%.
Consider `CCO/C([O-])=N/c1c[n+](N2CCOCC2)no1`, for which the inhibition worked out at 44%.
The same measure, in the same setting: the result for `O=C1/C(=C\c2ccco2)SC(=S)N1c1ccc(O)cc1` reads 27%; that for `CCCc1nnc2n1N=C(c1ccc(-c3cc(Cl)ccc3Cl)o1)CS2`, 48%; that for `C/C=C(/C(=C/C)c1ccc(O)cc1)c1ccc(O)cc1`, 85%.
`Cn1nnnc1SCC(=O)Nc1nc(-c2ccccc2)c(-c2ccccc2)o1` returned an inhibition of 32%.
Still for that read-out and setting: the result for `COc1ccc2[nH]c3nc(SCc4nnc(-c5ccc(C)cc5)o4)nnc3c2c1` reads 18%; that for `CCc1ccc2c(c1)[C@H]1OCC[C@H]1[C@@H](c1cccs1)N2`, 65%.
The same measure, in the same setting: the result for `COc1cccc(NS(=O)(=O)c2ccc3c(c2)C2C=CCC2C(c2ccc(C(=O)O)cc2)N3)c1` (centres undefined) reads 9%; that for `COc1ccc(C2Nc3ccccc3C(=O)N2c2ccccc2)cc1Cn1cc([N+](=O)[O-])cn1` (centres undefined), 45%.
As for `COC(=O)c1ccccc1NC(=O)c1noc2c1CCC2`, the inhibition came out at 26%.
On the same count and under the same terms, the result for `CCCCCCNC(=O)c1cc(-c2ccco2)nc2ccccc12` reads 2%.
The same measure, in the same setting: the result for `Cc1ccnc(NS(=O)(=O)c2ccc(NC(=O)c3cc(-c4ccc(Br)cc4)nc4ccccc34)cc2)n1` reads 51%; that for `Cc1nc2ccc(C(=O)O)cc2[nH]1`, 47%; that for `Cc1ccc(-c2nn(-c3ccccc3)cc2CSC(=N)N)cc1`, 33%.
The compound `CCC(=O)Oc1ccc(/C(CC)=C(\CC)c2ccc(OC(=O)CC)cc2)cc1` gave an inhibition of 80%.
`C=C(C)CNC(=S)NNC(=O)CCn1c2cc(Cl)ccc2c2ccc(Cl)cc21` had an inhibition of 20%.
On the same count and under the same terms, under `Cc1ccc(-c2n[nH]c(=S)n2/N=C/C=C\c2ccccc2[N+](=O)[O-])cc1` stands 4%; under `O=[N+]([O-])c1ccc(Cl)c2c1C1C=CCC1C(c1ccccn1)N2` (centres undefined), 19%; under `COc1ccc(N=C2NC(=O)S/C2=C\c2ccc(N(C)C)cc2)cc1`, 4%.
On the same count and under the same terms, under `ON=C1/C(=N\O)CC2(C/C1=N/O)OCCO2` stands 31%.

Source of the values: PubChem BioAssay AID1210 (NMMLSC, 2008).
